The values that follow come from PubChem BioAssay AID588405 (Sanford-Burnham Center for Chemical Genomics, 2011).

Out of some 360,000 compounds screened, about 6,200 (1.7%) were called active. The sample holds actives, similar compounds and a random draw of the others, so the mix is not that of the screen. Values without a mark were called inactive.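 The calls were made as follows: active = inhibition of at least 50% at 20 µM; inactive = the rest.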

This assay can be described thus: inhibition of PEG-3 promoter activity – cell-based, HeLa, luciferase luminescence, primary screen (AID 588405). As to conditions: HeLa PEG-Prom luciferase reporter, overnight, at 20 µM, active compounds read high. For orientation: A reporter such as luciferase makes a cellular process visible.
Consider `COc1ccc(-c2csc3ncnc(N4CCN(S(=O)(=O)c5ccccc5C#N)CC4)c23)cc1`, for which the inhibition (commonly the drop in the measured response relative to a control, in per cent) was 33.6%.

As for `COc1cc(/C=C2/C(=O)ON=C2C)ccc1OCc1ccccc1F`, the inhibition is 66.5% (active).

As for `CCOC(=O)Cc1csc(NC(=O)COc2ccc3c(C)cc(=O)oc3c2)n1`, the inhibition was -3.01%.

Turning to `O=C(Nc1cccc2ccccc12)NC1CC1`, the inhibition was 6.64%.

`CCOC(=O)c1ccc(NC(=O)c2nc[nH]c2C(=O)NCc2ccccc2)cc1`: the inhibition is 32.4%.

Take `CC1(C(=O)NS(=O)(=O)c2ccccc2)CCN1C(=O)C/C=C/c1ccccc1` (stereo not given): the inhibition was -9.64%.

Regarding `CN1OC[C@@H]2CN(S(=O)(=O)c3cccc4ccccc34)[C@H](c3ccc(N4CCCCC4)cc3)C[C@@H]21`, the inhibition is -9.16%.

With `CCOC(=O)c1c(NC(=O)c2ccc(S(=O)(=O)N(C)CC3CCCO3)cc2)sc2c1CC(C)(C)NC2(C)C` (stereo not given), the inhibition is 85.8% (active).

As for `CC(=O)Nc1ccc(-c2ccnc3c2CC(C(=O)NC(C)C)O3)cc1` (stereo not given), the inhibition was -1.44%.

For the compound `CCCN1CCN(C(=O)Cn2ncc3ccccc32)CC1`, the inhibition was 6.83%.

Turning to `C[C@H]([C@@H](O)[C@@H](O)[C@@H](C)C(C)(C)C)[C@H]1CC[C@H]2C3CC[C@H]4C[C@H](OS(=O)(=O)O)[C@@H](OS(=O)(=O)O)C[C@]4(C)[C@H]3CC[C@]12C` (stereo not given in full), the inhibition was 6.06%.

In the case of `COC(=O)c1c(NC(=O)COc2ccc(Cl)cc2Cl)sc2c1CC(C)(C)NC2(C)C`, the inhibition is 92.3% (active).

Turning to `CCc1nc2c(OCC(=O)C(C)(C)C)cccn2c1N(C)C(=O)c1ccccc1F`, the inhibition was -3.25%.

`COc1ccc(C(=O)/C=C/Nc2ccccn2)cc1`: the inhibition was 63% (active).

Regarding `CCOC(=O)C(C(=O)OCC)C(C#N)c1ccccc1` (stereo not given), the inhibition was 1.45%.

For `CC(NC(=S)Nc1ccccc1)C(c1cccs1)N1CCOCC1` (stereo not given), the inhibition was 14.7%.

Regarding `O=C(Nc1cccc2ccccc12)c1[nH]c(-c2ccccc2)c2c1C(=O)N(C1CC1)C2=O`, the inhibition is 52.8% (active).

On to `CCn1c(=S)[nH]c2sc3c(c2c1=O)CCCCC3`, for which the inhibition is -19.3%.

For the compound `Cc1cccc(CN2CCN(C3CN(Cc4cn(Cc5ccccc5F)nn4)S(=O)(=O)C3)CC2)c1` (stereo not given), the inhibition is -6.63%.

As for `Cc1cc2oc(=O)cc(CN(C)Cc3ccccc3)c2cc1Cl`, the inhibition was -133%.

Take `O=C(Nc1ccc(Cl)cc1)C1Cc2c(-c3ccc4c(c3)OCO4)ccnc2O1` (stereo not given): the inhibition is 29%.

In the case of `CCOC(=O)C1=CC[C@@H](c2ccccc2)N(S(=O)(=O)c2ccc(C)cc2)[C@H]1c1cccc(OC)c1`, the inhibition is 14.6%.

For `Cc1c(NS(=O)(=O)c2cccc(C(=O)Nc3ccc(SC(F)F)cc3)c2)c(=O)n(-c2ccccc2)n1C`, the inhibition was 34.6%.

Turning to `CCOC(=O)N1CCN(C(=O)Cn2cnc3ccccc3c2=O)CC1`, the inhibition is -3.74%.

For `Cc1cccc2cc(CN(Cc3cccs3)C(=S)NCc3ccco3)c(=O)[nH]c12`, the inhibition is 4.8%.
